Laboratory results published in the supplement of paper PMC10849652.
About 8,800 targets were measured; listed, in parts, are those with a hit and a random draw of the rest. About 0.5% of all pairs of compound and target were hits.

Experiments:
Experiment in all cases: log2 fold change, soluble protein after heating vs DMSO (PISA); higher = thermal stabilisation; K562 lysate, 10 uM; active = over 0.2 and 3.5 SD of the protein, either way, in both replicates (recomputed)
[1] = compound: CN1CC[C@H](c2c(O)cc(O)c3c(=O)cc(-c4ccccc4Cl)oc23)[C@H](O)C1 [alvocidib]
In short: (§1)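 Dounce homogenisation of K562 pellets in PBS pH 7.4 with 1 mM MgCl2 produced a crude extract, used at 1 mg/mL protein. Exposure to 10 μM compound lasted 30 min, and aliquots were then heated for 3 min across 48°C-58°C, pooled and brought to 0.5% NP-40 at 4°C. The supernatant after 21,000xg for 90 min was quantified by TMTpro 16plex LC-MS/MS with channel sums equalised. Duplicate values are given as log-two fold change in thermal stability relative to solvent controls.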

[2] = compound: CN1CCc2c(c3ccccc3n2Cc2ccc(C(=O)NO)cc2)C1 [Tubastatin A]
In short: as §1

[3] = compound: CNC(=O)C1=CC=CC=C1NC2=NC(=NC=C2Cl)NC3=C(C=C(C=C3)N4CCOCC4)OC
In short: as §1

[4] = compound: CNC(=O)c1ccc(Nc2ncc(C(F)(F)F)c(NCc3nccnc3N(C)S(C)(=O)=O)n2)cc1 [defactinib]
In short: as §1

[5] = compound: CNc1nc(-c2ccc3c(N)n[nH]c3c2)cc(N2C[C@@H](C(=O)NC3CCCCC3)CC[C@H]2C)n1
In short: as §1

[6] = compound: COC(=O)N[C@@H](C)CNc1nccc(-c2cn(C(C)C)nc2-c2cc(Cl)cc(NS(C)(=O)=O)c2F)n1 [encorafenib]
In short: as §1

[7] = compound: COC(=O)[C@H](CCSC)NC(=O)C1=C(C=C(C=C1)NC[C@H](CS)N)C2=CC=CC=C2
In short: as §1

[8] = compound: COc1cc(Nc2ncc3c(n2)-c2ccc(Cl)cc2C(c2c(F)cccc2OC)=NC3)ccc1C(=O)O [alisertib]
In short: as §1

[9] = compound: COc1cc2nc(-c3cc(F)ccc3O)nc(N[C@@H]3CNC[C@H]3C(C)(C)O)c2cc1OC
In short: as §1

[10] = compound: COc1cc2ncnc(Nc3ccc(F)c(Cl)c3)c2cc1OCCCN1CCOCC1 [gefitinib]
In short: as §1

Measured: log2 fold change

TTF2 (UniProt Q9UNY4)
inactive: [1] -0.018 | [2] -0.055 | [3] 0.05 | [4] 0.069 | [5] 0.005 | [6] -0.018 | [7] -0.01 | [8] 0.005 | [9] 0.056 | [10] 0.002

TPP2 (UniProt Q5VZU9)
inactive: [1] -0.099 | [2] -0.121 | [3] 0.092 | [4] 0.062 | [5] 0.068 | [6] -0.076 | [7] 0.058 | [8] 0.006 | [9] 0.076 | [10] 0.011

TUBB2A (UniProt Q13885)
inactive: [1] -0.007 | [2] -0.062 | [3] -0.021 | [4] 0.006 | [5] -0.008 | [6] 0.01 | [7] 0.071 | [8] -0.005 | [9] -0.001 | [10] -0.006

THOC5 (UniProt Q13769)
inactive: [1] -0.027 | [2] -0.025 | [3] -0.021 | [4] -0.008 | [5] -0.016 | [6] 0.005 | [7] 0.062 | [8] 0.059 | [9] 0.006 | [10] -0.018

TTC12 isoform 2 (UniProt Q9H892)
inactive: [1] -0.024 | [2] -0.279 | [3] -0.06 | [4] -0.05 | [5] -0.041 | [6] -0.052 | [7] -0.03 | [8] -0.145 | [9] -0.043 | [10] 0.137

TBC1D8B (UniProt Q0IIM8)
inactive: [1] -0.134 | [2] 0.051 | [3] -0.017 | [4] -0.057 | [5] 0.078 | [6] -0.032 | [7] 0.033 | [8] 0.11 | [9] 0.026 | [10] 0.008

TRIM33 isoform 2 (UniProt Q9UPN9)
Chain of UniProt Q9UPN9 (Q9UPN9 whole entry, looked up): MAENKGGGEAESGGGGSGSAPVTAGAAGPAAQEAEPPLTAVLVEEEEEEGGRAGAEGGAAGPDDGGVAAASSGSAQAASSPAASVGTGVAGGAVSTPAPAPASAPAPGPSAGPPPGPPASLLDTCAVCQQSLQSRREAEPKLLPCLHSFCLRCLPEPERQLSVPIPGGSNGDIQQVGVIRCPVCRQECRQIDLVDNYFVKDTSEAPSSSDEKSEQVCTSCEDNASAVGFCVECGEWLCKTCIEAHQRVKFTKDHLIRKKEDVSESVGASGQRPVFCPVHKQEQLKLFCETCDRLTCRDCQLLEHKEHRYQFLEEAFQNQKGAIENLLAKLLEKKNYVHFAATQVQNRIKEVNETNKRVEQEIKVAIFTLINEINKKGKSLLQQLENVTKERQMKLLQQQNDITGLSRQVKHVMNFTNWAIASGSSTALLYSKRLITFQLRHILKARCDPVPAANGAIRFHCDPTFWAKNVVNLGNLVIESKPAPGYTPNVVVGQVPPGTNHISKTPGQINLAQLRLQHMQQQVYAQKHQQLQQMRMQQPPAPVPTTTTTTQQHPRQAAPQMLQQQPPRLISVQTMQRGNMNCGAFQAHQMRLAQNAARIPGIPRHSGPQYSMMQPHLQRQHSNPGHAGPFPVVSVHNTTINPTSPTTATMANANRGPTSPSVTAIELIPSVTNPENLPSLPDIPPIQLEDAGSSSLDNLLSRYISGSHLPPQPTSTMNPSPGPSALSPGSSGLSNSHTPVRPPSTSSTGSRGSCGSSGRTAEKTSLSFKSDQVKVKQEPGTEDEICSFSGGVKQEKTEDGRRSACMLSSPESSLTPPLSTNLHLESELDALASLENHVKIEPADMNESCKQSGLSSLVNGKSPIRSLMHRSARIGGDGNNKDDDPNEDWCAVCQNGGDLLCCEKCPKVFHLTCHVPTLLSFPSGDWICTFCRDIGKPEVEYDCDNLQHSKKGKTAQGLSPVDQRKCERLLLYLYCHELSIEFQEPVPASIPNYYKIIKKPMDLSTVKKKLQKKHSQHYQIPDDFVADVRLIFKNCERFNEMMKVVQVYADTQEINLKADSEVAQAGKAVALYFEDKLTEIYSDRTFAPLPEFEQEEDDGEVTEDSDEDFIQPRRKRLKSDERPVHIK
inactive: [1] -0.029 | [2] -0.131 | [3] 0.016 | [4] -0.001 | [5] -0.006 | [6] 0.006 | [7] 0.052 | [8] -0.003 | [9] 0.046 | [10] 0.005

TUT4 (UniProt Q5TAX3)
Chain of UniProt Q5TAX3 (Q5TAX3 whole entry, looked up): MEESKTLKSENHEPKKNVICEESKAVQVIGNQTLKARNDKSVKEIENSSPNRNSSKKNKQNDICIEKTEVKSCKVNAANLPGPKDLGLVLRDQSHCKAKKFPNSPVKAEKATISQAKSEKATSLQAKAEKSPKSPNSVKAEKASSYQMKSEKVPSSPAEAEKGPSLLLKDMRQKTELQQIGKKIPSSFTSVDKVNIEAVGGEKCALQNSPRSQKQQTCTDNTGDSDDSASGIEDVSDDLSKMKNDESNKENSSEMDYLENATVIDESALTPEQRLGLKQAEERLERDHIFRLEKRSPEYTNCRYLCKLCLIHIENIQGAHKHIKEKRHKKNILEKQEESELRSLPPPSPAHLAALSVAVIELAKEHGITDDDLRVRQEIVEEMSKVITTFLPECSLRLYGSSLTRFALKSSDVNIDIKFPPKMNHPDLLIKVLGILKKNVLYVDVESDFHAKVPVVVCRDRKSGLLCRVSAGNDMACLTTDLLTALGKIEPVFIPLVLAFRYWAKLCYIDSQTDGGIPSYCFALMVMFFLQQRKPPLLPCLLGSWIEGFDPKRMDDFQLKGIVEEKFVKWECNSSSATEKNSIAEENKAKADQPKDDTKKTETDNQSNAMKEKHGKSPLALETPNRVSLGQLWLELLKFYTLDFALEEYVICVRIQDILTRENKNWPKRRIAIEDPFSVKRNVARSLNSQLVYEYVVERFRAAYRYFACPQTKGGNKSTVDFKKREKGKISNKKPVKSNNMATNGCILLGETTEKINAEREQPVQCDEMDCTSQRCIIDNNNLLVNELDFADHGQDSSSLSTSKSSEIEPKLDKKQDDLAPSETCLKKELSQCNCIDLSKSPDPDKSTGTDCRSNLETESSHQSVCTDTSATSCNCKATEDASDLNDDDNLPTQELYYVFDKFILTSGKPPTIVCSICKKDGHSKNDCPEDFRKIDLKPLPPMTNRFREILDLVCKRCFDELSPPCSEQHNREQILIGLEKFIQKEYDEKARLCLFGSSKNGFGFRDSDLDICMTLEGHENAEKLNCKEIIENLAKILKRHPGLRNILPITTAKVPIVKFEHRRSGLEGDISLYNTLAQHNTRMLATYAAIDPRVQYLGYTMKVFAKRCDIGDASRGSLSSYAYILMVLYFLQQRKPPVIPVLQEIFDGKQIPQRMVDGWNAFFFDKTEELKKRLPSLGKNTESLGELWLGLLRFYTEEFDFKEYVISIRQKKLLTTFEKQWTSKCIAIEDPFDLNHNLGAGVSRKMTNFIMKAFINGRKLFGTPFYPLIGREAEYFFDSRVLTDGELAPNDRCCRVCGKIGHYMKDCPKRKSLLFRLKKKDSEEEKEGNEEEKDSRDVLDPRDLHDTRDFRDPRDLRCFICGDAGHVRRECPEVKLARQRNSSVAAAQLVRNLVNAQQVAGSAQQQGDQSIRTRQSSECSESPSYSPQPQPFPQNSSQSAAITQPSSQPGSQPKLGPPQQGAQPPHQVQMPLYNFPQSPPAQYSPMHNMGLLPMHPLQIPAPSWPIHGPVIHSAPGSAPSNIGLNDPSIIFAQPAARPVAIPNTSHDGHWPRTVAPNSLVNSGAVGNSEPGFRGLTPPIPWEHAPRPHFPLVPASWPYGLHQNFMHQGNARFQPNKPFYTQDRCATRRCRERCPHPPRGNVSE
inactive: [1] -0.022 | [2] -0.1 | [3] -0.001 | [4] 0.002 | [5] 0.039 | [6] 0.059 | [7] 0.125 | [8] 0.01 | [9] -0.014 | [10] -0.007

TGFBRAP1 (UniProt Q8WUH2)
inactive: [1] -0.026 | [2] -0.153 | [3] 0 | [4] 0.005 | [5] -0.012 | [6] -0.015 | [7] -0.174 | [8] 0.011 | [9] -0.025 | [10] -0.025

TTI2 (UniProt Q6NXR4)
Chain of UniProt Q6NXR4 (Q6NXR4 whole entry, looked up): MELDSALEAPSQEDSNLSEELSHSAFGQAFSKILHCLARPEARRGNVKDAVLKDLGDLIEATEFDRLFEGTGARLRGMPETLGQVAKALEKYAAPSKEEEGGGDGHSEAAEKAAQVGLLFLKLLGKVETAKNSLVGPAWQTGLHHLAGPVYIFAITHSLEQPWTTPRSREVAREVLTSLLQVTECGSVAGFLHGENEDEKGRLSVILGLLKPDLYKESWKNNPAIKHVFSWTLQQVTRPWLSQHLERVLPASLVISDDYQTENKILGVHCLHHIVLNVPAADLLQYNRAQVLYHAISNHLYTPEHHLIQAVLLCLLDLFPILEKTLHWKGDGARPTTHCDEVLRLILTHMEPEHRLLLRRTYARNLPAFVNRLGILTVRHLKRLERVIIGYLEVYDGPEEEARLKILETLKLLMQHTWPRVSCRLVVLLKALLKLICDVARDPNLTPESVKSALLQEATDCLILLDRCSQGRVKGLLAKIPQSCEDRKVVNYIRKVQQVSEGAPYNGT
inactive: [1] -0.006 | [2] -0.081 | [3] 0.03 | [4] 0.069 | [5] 0.006 | [6] 0.072 | [7] 0.015 | [8] 0.004 | [9] 0.024 | [10] -0.034

UBR4 (UniProt Q5T4S7)
inactive: [1] 0.009 | [2] -0.06 | [3] 0.006 | [4] 0.006 | [5] -0.034 | [6] 0.003 | [7] 0.018 | [8] 0.001 | [9] 0.001 | [10] -0.029

TSPAN3 (UniProt O60637)
inactive: [1] 0.193 | [2] -0.081 | [3] 0.027 | [4] 0.096 | [5] 0.091 | [6] -0.015 | [7] 0.026 | [8] -0.231 | [9] 0.042 | [10] 0.049

THEMIS2 (UniProt Q5TEJ8)
inactive: [1] -0.036 | [2] -0.069 | [3] 0.024 | [4] 0.028 | [5] 0 | [6] -0.027 | [7] 0.023 | [8] 0.052 | [9] -0.159 | [10] 0.025

TUBB6 (UniProt Q9BUF5)
inactive: [1] 0.023 | [2] -0.064 | [3] 0.015 | [4] 0.034 | [5] 0.023 | [6] 0.017 | [7] 0.056 | [8] 0.028 | [9] 0.011 | [10] -0.024

TXNRD2 (UniProt Q9NNW7)
inactive: [1] -0.006 | [2] 0.021 | [3] 0.018 | [4] 0.015 | [5] 0.007 | [6] 0.039 | [7] -0.034 | [8] 0 | [9] 0.008 | [10] -0.064

TDRD3 isoform 3 (UniProt Q9H7E2)
Chain of UniProt Q9H7E2 (Q9H7E2 whole entry, looked up): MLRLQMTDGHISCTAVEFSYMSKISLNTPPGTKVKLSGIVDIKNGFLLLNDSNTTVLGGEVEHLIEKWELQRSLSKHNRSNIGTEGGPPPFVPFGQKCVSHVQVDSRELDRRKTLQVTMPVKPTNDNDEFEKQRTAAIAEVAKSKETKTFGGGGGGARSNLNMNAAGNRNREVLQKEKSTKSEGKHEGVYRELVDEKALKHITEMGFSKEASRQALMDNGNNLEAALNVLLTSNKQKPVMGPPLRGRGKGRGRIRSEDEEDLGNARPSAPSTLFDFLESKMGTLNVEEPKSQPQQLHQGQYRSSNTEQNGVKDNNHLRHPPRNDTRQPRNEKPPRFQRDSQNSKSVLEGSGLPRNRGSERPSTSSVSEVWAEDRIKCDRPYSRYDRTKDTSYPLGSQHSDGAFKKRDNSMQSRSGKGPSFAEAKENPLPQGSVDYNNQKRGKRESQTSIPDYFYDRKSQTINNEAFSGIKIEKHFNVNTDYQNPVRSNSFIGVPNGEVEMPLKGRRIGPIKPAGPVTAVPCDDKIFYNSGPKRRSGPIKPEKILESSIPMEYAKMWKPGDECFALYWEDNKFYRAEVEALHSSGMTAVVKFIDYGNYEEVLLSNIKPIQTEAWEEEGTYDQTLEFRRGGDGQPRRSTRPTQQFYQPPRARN
inactive: [1] 0.043 | [2] -0.08 | [3] 0.025 | [4] 0.033 | [5] 0.097 | [6] -0.006 | [7] -0.029 | [8] -0.084 | [9] -0.042 | [10] 0.297

TMEM70 (UniProt Q9BUB7)
inactive: [1] -0.037 | [2] -0.015 | [3] -0.025 | [4] -0.001 | [5] -0.056 | [6] 0.021 | [7] -0.002 | [8] 0.024 | [9] -0.041 | [10] -0.036

UBIAD1 (UniProt Q9Y5Z9)
inactive: [1] -0.016 | [2] 0.025 | [3] 0.008 | [4] 0.031 | [5] 0.157 | [6] 0.067 | [7] -0.102 | [8] 0.112 | [9] -0.061 | [10] -0.048

TMEM87B (UniProt Q96K49)
inactive: [1] 0.035 | [2] 0.044 | [3] -0.035 | [4] -0.032 | [5] -0.045 | [6] -0.055 | [7] 0.017 | [8] 0.004 | [9] 0.031 | [10] 0.018

TRIM56 (UniProt Q9BRZ2)
inactive: [1] -0.013 | [2] -0.13 | [3] 0.067 | [4] 0.008 | [5] -0.059 | [6] 0.068 | [7] -0.21 | [8] 0.04 | [9] 0.001 | [10] -0.01

TRMT10A (UniProt Q8TBZ6)
inactive: [1] 0.003 | [2] -0.008 | [3] 0.095 | [4] -0.01 | [5] 0.09 | [6] -0.031 | [7] -0.012 | [8] 0.015 | [9] -0.021 | [10] -0.004

TDRKH (UniProt Q9Y2W6)
inactive: [1] -0.017 | [2] -0.064 | [3] 0.019 | [4] 0.033 | [5] 0.042 | [6] 0.007 | [7] 0.008 | [8] -0.049 | [9] 0.04 | [10] 0.001

TRNAU1AP (UniProt Q9NX07)
inactive: [1] -0.059 | [2] -0.08 | [3] 0.015 | [4] -0.192 | [5] -0.039 | [6] 0.045 | [7] 0.034 | [8] 0.098 | [9] -0.007 | [10] -0.019

TRAPPC6A isoform 2 (UniProt O75865)
inactive: [1] 0.059 | [2] -0.006 | [3] 0.011 | [4] -0.026 | [5] -0.017 | [6] -0.142 | [7] -0.027 | [8] -0.052 | [9] 0 | [10] -0.043

UBR3 isoform 4 (UniProt Q6ZT12)
inactive: [1] 0.012 | [2] -0.155 | [3] 0.074 | [4] -0.062 | [5] -0.03 | [6] -0.006 | [7] 0.054 | [8] -0.005 | [9] 0.005 | [10] 0.018

TNPO3 (UniProt Q9Y5L0)
inactive: [1] 0.003 | [2] -0.04 | [3] 0 | [4] -0.007 | [5] -0.007 | [6] 0 | [7] -0.108 | [8] -0.001 | [9] 0.023 | [10] -0.018

TTLL12 (UniProt Q14166)
Chain of UniProt Q14166 (Q14166 whole entry, looked up): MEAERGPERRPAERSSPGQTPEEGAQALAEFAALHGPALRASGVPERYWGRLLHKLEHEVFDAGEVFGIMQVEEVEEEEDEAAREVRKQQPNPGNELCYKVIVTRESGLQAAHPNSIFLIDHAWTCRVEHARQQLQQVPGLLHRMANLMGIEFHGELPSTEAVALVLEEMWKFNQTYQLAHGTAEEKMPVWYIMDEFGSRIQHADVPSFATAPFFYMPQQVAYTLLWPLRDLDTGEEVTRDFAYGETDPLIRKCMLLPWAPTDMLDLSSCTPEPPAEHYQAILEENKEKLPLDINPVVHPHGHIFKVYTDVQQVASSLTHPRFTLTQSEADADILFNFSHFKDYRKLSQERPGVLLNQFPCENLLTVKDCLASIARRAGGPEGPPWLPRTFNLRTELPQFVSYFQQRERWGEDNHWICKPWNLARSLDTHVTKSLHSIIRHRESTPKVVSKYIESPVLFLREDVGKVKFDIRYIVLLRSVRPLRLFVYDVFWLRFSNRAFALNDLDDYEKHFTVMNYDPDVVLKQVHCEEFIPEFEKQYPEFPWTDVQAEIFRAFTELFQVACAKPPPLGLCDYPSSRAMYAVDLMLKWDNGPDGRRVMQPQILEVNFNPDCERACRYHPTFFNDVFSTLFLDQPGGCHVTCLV
inactive: [1] 0.039 | [2] -0.212 | [3] -0.003 | [4] 0.018 | [5] -0.03 | [6] -0.009 | [7] 0.032 | [8] 0 | [9] 0.003 | [10] 0.039

TTC4 (UniProt O95801)
Chain of UniProt O95801 (O95801 whole entry, looked up): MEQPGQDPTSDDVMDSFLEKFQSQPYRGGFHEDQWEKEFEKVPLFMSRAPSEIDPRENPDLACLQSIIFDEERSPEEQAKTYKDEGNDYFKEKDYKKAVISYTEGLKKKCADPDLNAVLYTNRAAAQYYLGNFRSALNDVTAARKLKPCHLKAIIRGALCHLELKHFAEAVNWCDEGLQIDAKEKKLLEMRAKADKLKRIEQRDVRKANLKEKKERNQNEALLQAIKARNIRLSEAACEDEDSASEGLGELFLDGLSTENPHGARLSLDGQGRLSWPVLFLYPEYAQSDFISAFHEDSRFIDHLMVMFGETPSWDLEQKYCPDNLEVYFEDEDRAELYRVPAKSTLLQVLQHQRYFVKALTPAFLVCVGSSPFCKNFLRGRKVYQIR
inactive: [1] -0.012 | [2] -0.183 | [3] 0.078 | [4] 0.004 | [5] 0.003 | [6] 0.021 | [7] -0.005 | [8] 0.008 | [9] -0.017 | [10] -0.003

UBE4A isoform 2 (UniProt Q14139)
inactive: [1] 0 | [2] -0.087 | [3] 0.029 | [4] 0.011 | [5] -0.073 | [6] 0.018 | [7] -0.102 | [8] 0.018 | [9] 0.013 | [10] -0.041

TECR (UniProt Q9NZ01)
inactive: [1] 0.05 | [2] -0.015 | [3] -0.046 | [4] 0.052 | [5] -0.008 | [6] 0.068 | [7] -0.104 | [8] 0.053 | [9] 0.048 | [10] -0.008
